According to PubChem BioAssay AID1159580 (chemical genetic matrix, 2015):
The campaign covered roughly 5,500 compounds. About 2,000 (36%) were called active. Roughly 18% stayed inconclusive and do not appear here. Cut-off read from the data, not from the text of the source: active = normalized growth mostly below about 0.91 (no sharp cut-off); inconclusive = no clear call, values can overlap the other calls; inactive = mostly above about 0.92. The list shows a part of the results.

Experiment: chemical genetic growth profiling, strain panel (AID 1159580);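 note: tested at 20 µM; growth read once vehicle control cultures reached saturation at 30 °C; 1 = growth at the plate median or of vehicle wells; lower values mean less growth of the strain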
Conditions: growth OD

Measured: normalized growth

CNC[C@H](O)c1cccc(O)c1
inactive: S. cerevisiae deletion strains, locus YKL009W, strain mrt4, hits give low values 1 | S. cerevisiae deletion strains, locus YKL068W, hits give low values 1.01 | S. cerevisiae deletion strains, locus YKL085W, strain MDH1 (second series), hits give low values 1.01 | S. cerevisiae deletion strains, locus YKL085W, strain MDH1, hits give low values 1.01 | S. cerevisiae deletion strains, locus YKL160W, strain elf1, hits give low values 0.963 | S. cerevisiae deletion strains, locus YKL190W, strain CNB1, hits give low values 1 | S. cerevisiae deletion strains, locus YKR001C, strain vps1, hits give low values 1.02 | S. cerevisiae deletion strains, locus YKR026C, strain gcn3, hits give low values 0.99 | S. cerevisiae deletion strains, locus YKR091W, strain srl3, hits give low values 0.962 | S. cerevisiae deletion strains, locus YLL001W, strain dnm1, hits give low values 0.962 | S. cerevisiae deletion strains, locus YLL026W, hits give low values 0.977 | S. cerevisiae deletion strains, locus YLL041C, strain sdh2, hits give low values 0.985 | S. cerevisiae deletion strains, locus YLR027C, strain aat2, hits give low values 0.974 | S. cerevisiae deletion strains, locus YLR039C, strain RIC1, hits give low values 1.03 | S. cerevisiae deletion strains, locus YLR058C, strain SHM2, hits give low values 1.01 | S. cerevisiae deletion strains, locus YLR102C, strain apc9, hits give low values 1.01 | S. cerevisiae deletion strains, locus YLR113W, strain HOG1, hits give low values 1 | S. cerevisiae deletion strains, locus YLR221C, strain rsa3, hits give low values 0.987 | S. cerevisiae deletion strains, locus YLR258W, strain gsy2, hits give low values 0.986 | S. cerevisiae deletion strains, locus YLR262C, strain YPT6 (second series), hits give low values 0.969 | S. cerevisiae deletion strains, locus YLR262C, strain YPT6, hits give low values 1.03 | S. cerevisiae deletion strains, locus YLR268W, strain sec22, hits give low values 1.02 | S. cerevisiae deletion strains, locus YLR320W, strain mms22, hits give low values 0.964 | S. cerevisiae deletion strains, locus YLR330W, strain CHS5, hits give low values 1.01 | S. cerevisiae deletion strains, locus YLR342W, strain FKS1 (second series), hits give low values 0.994 | S. cerevisiae deletion strains, locus YLR342W, strain FKS1, hits give low values 0.963 | S. cerevisiae deletion strains, locus YLR357W, strain rsc2, hits give low values 0.906 | S. cerevisiae deletion strains, locus YLR370C, strain arc18, hits give low values 0.991 | S. cerevisiae deletion strains, locus YLR371W, strain rom2, hits give low values 1.01 | S. cerevisiae deletion strains, locus YLR384C, strain iki3, hits give low values 0.979 | S. cerevisiae deletion strains, locus YLR418C, strain cdc73, hits give low values 1.02 | S. cerevisiae deletion strains, locus YML016C, strain PPZ1, hits give low values 1.01 | S. cerevisiae deletion strains, locus YML032C, strain rad52, hits give low values 1.02 | S. cerevisiae deletion strains, locus YML120C, strain ndi1, hits give low values 0.979 | S. cerevisiae deletion strains, locus YML124C, strain tub3, hits give low values 1.02 | S. cerevisiae deletion strains, locus YMR058W, strain fet3, hits give low values 0.971 | S. cerevisiae deletion strains, locus YMR078C, strain ctf18, hits give low values 1.01 | S. cerevisiae deletion strains, locus YMR125W, strain sto1, hits give low values 0.995 | S. cerevisiae deletion strains, locus YMR129W, hits give low values 0.988 | S. cerevisiae deletion strains, locus YMR205C, strain PFK2, hits give low values 0.965 | S. cerevisiae deletion strains, locus YMR223W, strain ubp8, hits give low values 1.01 | S. cerevisiae deletion strains, locus YMR231W, strain pep5, hits give low values 0.982 | S. cerevisiae deletion strains, locus YMR263W, strain SAP30, hits give low values 1.01 | S. cerevisiae deletion strains, locus YMR307W, strain GAS1, hits give low values 1.02 | S. cerevisiae deletion strains, locus YNL067W, strain RPL9B, hits give low values 1 | S. cerevisiae deletion strains, locus YNL071W, strain lat1, hits give low values 0.998 | S. cerevisiae deletion strains, locus YNL128W, strain TEP1, hits give low values 1.01 | S. cerevisiae deletion strains, locus YNL153C, strain GIM3, hits give low values 1.01 | S. cerevisiae deletion strains, locus YNL183C, strain NPR1, hits give low values 0.975 | S. cerevisiae deletion strains, locus YNL209W, strain ssb2, hits give low values 0.991 | S. cerevisiae deletion strains, locus YNL233W, strain BNI4, hits give low values 1.01 | S. cerevisiae deletion strains, locus YNL248C, strain rpa49, hits give low values 0.988 | S. cerevisiae deletion strains, locus YNL250W, strain rad50, hits give low values 1.02 | S. cerevisiae deletion strains, locus YNL271C, strain bni1, hits give low values 1.02 | S. cerevisiae deletion strains, locus YNL298W, strain CLA4, hits give low values 1.03 | S. cerevisiae deletion strains, locus YNL307C, strain MCK1, hits give low values 1.02 | S. cerevisiae deletion strains, locus YNL322C, strain KRE1 (second series), hits give low values 0.976 | S. cerevisiae deletion strains, locus YNL322C, strain KRE1, hits give low values 1 | S. cerevisiae deletion strains, locus YNR049C, strain mso1, hits give low values 0.993 | S. cerevisiae deletion strains, locus YNR052C, strain pop2, hits give low values 1.02 | S. cerevisiae deletion strains, locus YOL006C, strain TOP1, hits give low values 1.05 | S. cerevisiae deletion strains, locus YOL012C, strain htz1 0.81 | S. cerevisiae deletion strains, locus YOL147C, strain pex11, hits give low values 1.02 | S. cerevisiae deletion strains, locus YOR001W, strain rrp6, hits give low values 0.977 | S. cerevisiae deletion strains, locus YOR061W, strain CKA2, hits give low values 1.01 | S. cerevisiae deletion strains, locus YOR069W, strain VPS5, hits give low values 1.01 | S. cerevisiae deletion strains, locus YOR070C, strain gyp1, hits give low values 0.994 | S. cerevisiae deletion strains, locus YOR080W, strain dia2, hits give low values 0.98 | S. cerevisiae deletion strains, locus YOR083W, strain WHI5, hits give low values 0.953 | S. cerevisiae deletion strains, locus YOR106W, strain vam3, hits give low values 0.98 | S. cerevisiae deletion strains, locus YOR136W, strain idh2, hits give low values 1.02 | S. cerevisiae deletion strains, locus YOR144C, strain elg1, hits give low values 1.01 | S. cerevisiae deletion strains, locus YOR184W, strain ser1, hits give low values 1.04 | S. cerevisiae deletion strains, locus YOR231W, strain MKK1, hits give low values 1 | S. cerevisiae deletion strains, locus YOR265W, strain rbl2, hits give low values 0.989 | S. cerevisiae deletion strains, locus YOR270C, strain vph1, hits give low values 1 | S. cerevisiae deletion strains, locus YOR290C, strain snf2, hits give low values 0.993 | S. cerevisiae deletion strains, locus YOR316C, strain cot1, hits give low values 1.02 | S. cerevisiae deletion strains, locus YPL051W, strain arl3, hits give low values 0.973 | S. cerevisiae deletion strains, locus YPL055C, strain LGE1, hits give low values 1.01 | S. cerevisiae deletion strains, locus YPL078C, strain atp4, hits give low values 0.966 | S. cerevisiae deletion strains, locus YPL106C, strain sse1, hits give low values 0.95 | S. cerevisiae deletion strains, locus YPL240C, strain hsp82, hits give low values 0.982 | S. cerevisiae deletion strains, locus YPL241C, strain CIN2, hits give low values 1.01 | S. cerevisiae deletion strains, locus YPL256C, strain CLN2, hits give low values 1.01 | S. cerevisiae deletion strains, locus YPR119W, strain clb2, hits give low values 1.01 | S. cerevisiae deletion strains, locus YPR141C, strain kar3, hits give low values 1.02 | S. cerevisiae deletion strains, locus YPR163C, strain tif3, hits give low values 1.02 | S. cerevisiae deletion strains, locus YPR167C, strain met16, hits give low values 1.02 | S. cerevisiae deletion strains, strain wtn01, hits give low values 1.01 | S. cerevisiae strains, strain wild type, hits give low values 1.01
